39 targets from the supplement of paper PMC10849652 can be followed below.

The full data set covers some 7,900 targets. This sample favours those with a hit. About 0.6% of all pairs of compound and target were hits.

Chain of UniProt Q96GQ7 (Q96GQ7 whole entry, looked up): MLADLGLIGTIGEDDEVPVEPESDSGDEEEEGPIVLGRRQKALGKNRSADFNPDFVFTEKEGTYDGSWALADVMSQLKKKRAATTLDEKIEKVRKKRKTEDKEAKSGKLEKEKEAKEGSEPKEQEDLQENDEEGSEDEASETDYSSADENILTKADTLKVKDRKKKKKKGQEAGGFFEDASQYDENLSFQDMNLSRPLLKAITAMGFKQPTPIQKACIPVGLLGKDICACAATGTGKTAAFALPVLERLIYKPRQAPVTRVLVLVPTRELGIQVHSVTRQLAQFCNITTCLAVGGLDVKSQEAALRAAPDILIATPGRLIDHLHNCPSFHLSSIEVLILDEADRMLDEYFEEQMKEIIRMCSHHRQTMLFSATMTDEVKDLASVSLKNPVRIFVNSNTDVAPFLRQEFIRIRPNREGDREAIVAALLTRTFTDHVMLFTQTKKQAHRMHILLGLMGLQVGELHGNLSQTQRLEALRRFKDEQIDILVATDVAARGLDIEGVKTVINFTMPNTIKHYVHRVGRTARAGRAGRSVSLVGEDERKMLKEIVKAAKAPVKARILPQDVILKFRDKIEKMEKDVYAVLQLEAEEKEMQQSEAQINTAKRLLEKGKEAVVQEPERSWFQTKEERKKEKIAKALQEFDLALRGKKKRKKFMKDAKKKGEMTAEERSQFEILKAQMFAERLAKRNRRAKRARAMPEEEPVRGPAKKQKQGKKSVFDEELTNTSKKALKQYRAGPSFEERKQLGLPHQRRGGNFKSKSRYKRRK
Chain of UniProt Q96RI0 (Q96RI0 whole entry, looked up): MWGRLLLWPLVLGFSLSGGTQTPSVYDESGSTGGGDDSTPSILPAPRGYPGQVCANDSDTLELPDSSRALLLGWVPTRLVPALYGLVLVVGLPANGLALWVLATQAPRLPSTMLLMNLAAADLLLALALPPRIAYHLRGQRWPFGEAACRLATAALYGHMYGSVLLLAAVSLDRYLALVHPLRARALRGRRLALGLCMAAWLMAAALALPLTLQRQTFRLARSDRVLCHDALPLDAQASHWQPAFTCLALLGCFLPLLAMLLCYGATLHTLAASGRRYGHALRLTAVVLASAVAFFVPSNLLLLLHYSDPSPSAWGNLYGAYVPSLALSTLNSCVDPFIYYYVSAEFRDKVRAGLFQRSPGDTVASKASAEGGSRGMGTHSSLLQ
Chain of UniProt Q8NBI2 (Q8NBI2 whole entry, looked up): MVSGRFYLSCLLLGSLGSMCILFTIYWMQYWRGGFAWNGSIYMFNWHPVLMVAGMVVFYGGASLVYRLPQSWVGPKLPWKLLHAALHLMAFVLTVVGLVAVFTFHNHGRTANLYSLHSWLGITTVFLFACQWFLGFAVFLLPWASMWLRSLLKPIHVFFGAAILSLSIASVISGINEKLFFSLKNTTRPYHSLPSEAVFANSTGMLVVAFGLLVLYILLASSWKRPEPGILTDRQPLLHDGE
Chain of UniProt Q6UX07 (Q6UX07 whole entry, looked up): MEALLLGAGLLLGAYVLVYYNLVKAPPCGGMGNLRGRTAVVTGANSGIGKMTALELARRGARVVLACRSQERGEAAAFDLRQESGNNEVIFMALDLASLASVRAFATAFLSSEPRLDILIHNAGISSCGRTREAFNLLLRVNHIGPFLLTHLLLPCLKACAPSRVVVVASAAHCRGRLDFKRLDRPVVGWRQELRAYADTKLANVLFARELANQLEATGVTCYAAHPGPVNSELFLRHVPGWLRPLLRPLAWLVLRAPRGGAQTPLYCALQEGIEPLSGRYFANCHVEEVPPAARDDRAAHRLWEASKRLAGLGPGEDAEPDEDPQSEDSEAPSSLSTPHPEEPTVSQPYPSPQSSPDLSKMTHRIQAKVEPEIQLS
Chain of UniProt Q9NSI2 (Q9NSI2 whole entry, looked up): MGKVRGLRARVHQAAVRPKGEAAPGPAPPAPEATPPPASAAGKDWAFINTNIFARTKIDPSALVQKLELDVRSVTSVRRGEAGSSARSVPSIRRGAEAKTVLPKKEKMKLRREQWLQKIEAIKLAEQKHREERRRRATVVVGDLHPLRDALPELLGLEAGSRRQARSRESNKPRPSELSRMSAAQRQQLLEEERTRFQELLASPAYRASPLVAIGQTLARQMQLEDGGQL
Chain of UniProt Q6P1L5 (Q6P1L5 whole entry, looked up): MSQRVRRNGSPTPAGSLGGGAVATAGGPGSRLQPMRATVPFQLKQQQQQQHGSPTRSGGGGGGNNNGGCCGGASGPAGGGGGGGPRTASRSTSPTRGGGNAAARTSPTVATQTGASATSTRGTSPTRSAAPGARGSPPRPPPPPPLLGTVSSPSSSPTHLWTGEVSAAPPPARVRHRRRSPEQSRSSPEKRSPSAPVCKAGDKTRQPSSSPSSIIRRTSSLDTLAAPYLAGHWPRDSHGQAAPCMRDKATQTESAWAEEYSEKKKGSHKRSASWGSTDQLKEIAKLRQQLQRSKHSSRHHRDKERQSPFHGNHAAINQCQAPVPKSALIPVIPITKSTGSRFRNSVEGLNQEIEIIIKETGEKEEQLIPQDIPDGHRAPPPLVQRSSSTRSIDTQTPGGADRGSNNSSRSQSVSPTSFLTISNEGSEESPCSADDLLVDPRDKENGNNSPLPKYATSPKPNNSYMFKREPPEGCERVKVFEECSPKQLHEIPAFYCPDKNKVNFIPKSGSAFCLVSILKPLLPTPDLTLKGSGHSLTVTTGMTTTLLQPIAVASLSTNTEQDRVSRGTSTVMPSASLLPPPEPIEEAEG
Chain of UniProt Q07973 (Q07973 whole entry, looked up): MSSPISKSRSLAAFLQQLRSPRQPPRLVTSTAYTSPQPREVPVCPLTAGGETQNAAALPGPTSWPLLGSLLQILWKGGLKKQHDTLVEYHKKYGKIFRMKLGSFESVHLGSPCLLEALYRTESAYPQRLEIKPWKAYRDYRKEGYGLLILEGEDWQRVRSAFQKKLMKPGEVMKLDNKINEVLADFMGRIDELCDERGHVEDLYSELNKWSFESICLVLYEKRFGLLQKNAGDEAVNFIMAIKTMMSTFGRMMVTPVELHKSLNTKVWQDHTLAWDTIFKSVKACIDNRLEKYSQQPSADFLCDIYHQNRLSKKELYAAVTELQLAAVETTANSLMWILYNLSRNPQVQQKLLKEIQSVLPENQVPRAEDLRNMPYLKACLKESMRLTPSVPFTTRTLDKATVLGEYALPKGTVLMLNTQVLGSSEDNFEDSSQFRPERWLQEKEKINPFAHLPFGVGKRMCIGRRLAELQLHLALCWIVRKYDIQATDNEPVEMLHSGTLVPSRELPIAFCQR
Chain of UniProt Q96FC9 (Q96FC9 whole entry, looked up): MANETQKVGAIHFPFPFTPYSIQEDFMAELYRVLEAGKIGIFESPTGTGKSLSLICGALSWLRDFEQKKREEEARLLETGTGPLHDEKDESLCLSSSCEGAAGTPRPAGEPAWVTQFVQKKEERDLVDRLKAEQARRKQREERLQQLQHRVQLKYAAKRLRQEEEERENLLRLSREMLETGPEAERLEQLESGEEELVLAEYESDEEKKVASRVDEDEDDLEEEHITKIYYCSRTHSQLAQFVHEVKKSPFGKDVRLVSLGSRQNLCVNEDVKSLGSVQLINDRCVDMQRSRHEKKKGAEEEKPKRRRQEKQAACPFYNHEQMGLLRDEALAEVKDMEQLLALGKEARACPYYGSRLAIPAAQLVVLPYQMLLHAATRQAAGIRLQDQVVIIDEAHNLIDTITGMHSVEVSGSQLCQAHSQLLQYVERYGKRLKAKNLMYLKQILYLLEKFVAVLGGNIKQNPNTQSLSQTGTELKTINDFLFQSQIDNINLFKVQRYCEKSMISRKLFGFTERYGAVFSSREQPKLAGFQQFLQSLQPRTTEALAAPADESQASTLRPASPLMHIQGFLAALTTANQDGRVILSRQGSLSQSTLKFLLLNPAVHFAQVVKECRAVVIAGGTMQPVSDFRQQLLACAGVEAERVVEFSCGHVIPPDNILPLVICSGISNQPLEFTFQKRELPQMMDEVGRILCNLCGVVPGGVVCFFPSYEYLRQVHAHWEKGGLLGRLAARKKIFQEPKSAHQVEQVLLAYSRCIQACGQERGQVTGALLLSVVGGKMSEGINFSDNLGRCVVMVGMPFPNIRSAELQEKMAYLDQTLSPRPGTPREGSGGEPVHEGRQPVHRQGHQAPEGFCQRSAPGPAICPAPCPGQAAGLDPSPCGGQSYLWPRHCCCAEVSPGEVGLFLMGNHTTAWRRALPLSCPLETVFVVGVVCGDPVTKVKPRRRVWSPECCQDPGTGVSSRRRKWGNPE
Chain of UniProt O75822 (O75822 whole entry, looked up): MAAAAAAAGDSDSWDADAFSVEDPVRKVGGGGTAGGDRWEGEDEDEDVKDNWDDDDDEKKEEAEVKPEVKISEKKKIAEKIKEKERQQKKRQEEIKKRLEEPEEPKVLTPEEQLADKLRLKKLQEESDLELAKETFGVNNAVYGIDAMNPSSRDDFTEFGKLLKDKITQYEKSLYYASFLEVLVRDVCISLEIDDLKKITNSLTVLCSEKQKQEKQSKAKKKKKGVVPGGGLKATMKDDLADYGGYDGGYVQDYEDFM
Chain of UniProt Q13409 (Q13409 whole entry, looked up): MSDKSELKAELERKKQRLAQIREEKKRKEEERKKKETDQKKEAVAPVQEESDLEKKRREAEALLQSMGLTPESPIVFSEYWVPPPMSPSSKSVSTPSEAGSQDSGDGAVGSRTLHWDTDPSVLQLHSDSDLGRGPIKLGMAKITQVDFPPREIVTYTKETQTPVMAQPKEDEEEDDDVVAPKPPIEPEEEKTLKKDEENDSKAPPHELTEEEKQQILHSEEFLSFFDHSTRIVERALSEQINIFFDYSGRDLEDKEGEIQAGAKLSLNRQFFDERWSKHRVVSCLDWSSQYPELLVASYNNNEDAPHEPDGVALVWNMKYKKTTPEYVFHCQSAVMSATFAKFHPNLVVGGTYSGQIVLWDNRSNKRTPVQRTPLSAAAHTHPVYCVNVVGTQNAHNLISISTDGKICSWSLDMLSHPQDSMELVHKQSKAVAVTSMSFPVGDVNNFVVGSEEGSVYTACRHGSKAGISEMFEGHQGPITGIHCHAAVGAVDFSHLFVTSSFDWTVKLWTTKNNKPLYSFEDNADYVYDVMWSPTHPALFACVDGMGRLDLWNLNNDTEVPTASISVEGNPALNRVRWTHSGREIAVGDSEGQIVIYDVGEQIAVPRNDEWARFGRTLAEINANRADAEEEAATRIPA

Compound in one test: C1=CC=C(C=C1)[C@H](COC2=CC3=C(C=C2)NC(=O)N3)NC(=O)C4=CC=CN(C4=O)CC5=CC(=C(C=C5)F)F
Put plainly: log2 fold change, soluble protein after heating vs DMSO (PISA); higher = thermal stabilisation; K562 cells, 10 uM, 30 min; active = over 0.2 and 3.5 SD of the protein, either way, in both replicates (recomputed). Summed up:
(§1)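 Thermal stability values are relative to control samples and come from duplicates. They are expressed as log2 fold changes. For measurement, K562 cells (2×10^6 cells/mL) received 10 μM compound for 30 min, and aliquots were heated for 3 min over 48°C-58°C, pooled, and extracted at 4°C in PBS with 0.5% NP-40. Soluble protein, the supernatant after 21,000xg for 90 min, was quantified by TMTpro 16plex LC-MS/MS with equalised channel sums.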
For DNAJC19 (UniProt Q96DA6), the log2 fold change is 0.025 (inactive).

Regarding FADS1 (UniProt F5GYH4), the log2 fold change was -0.216 (inactive).

With DOP1A (UniProt Q5JWR5), the log2 fold change is 0.203 (inactive).

As for CYP24A1 (UniProt Q07973), the log2 fold change is 0.17 (inactive).

CYB561A3 isoform 2 (UniProt Q8NBI2): the log2 fold change is 0.033 (inactive).

For the target DERPC (UniProt P0CG12), the log2 fold change is 0 (inactive).

Take CTNNBL1 (UniProt Q8WYA6): the log2 fold change was 0.029 (inactive).

Turning to DDX11 (UniProt Q96FC9), the log2 fold change was -0.068 (inactive).

In the case of FAM207A (UniProt Q9NSI2), the log2 fold change is 0.107 (inactive).

Turning to EDRF1 (UniProt Q3B7T1), the log2 fold change is 0.043 (inactive).

With EIF3J isoform 2 (UniProt O75822), the log2 fold change is 0.092 (inactive).

For the target ELMO1 (UniProt Q92556), the log2 fold change is -0.085 (inactive).

For the target DENND1A isoform 6 (UniProt Q8TEH3), the log2 fold change is 0.152 (inactive).

In the case of DNAL1 (UniProt Q4LDG9), the log2 fold change is 0.146 (inactive).

As to ENTPD7 (UniProt Q9NQZ7), the log2 fold change is 0.066 (inactive).

For DYRK1A isoform 2 (UniProt Q13627), the log2 fold change was -0.062 (inactive).

Turning to DNM2 isoform 4 (UniProt P50570), the log2 fold change was 0.015 (inactive).

With DYNC1I2 isoform 2 (UniProt Q13409), the log2 fold change is 0.028 (inactive).

With EIF2AK3 (UniProt Q9NZJ5), the log2 fold change was -0.473 (inactive).

Compound in the next test: CC1=C(SC2=C1C(=N[C@H](C3=NN=C(N32)C)CC(=O)N)C4=CC=C(C=C4)Cl)C
The description is as above. Summed up: as §1
Regarding F2RL3 (UniProt Q96RI0), the log2 fold change is 0.175 (inactive).

As for DNAJC19 (UniProt Q96DA6), the log2 fold change was 0.021 (inactive).

For the target CTSS (UniProt P25774), the log2 fold change was -0.004 (inactive).

Regarding DCP2 (UniProt Q8IU60), the log2 fold change was -0.121 (inactive).

As to DLK1 (UniProt P80370), the log2 fold change was 0.065 (inactive).

For the target CYB561A3 isoform 2 (UniProt Q8NBI2), the log2 fold change is -0.009 (inactive).

For EEF2K (UniProt O00418), the log2 fold change is 0.001 (inactive).

In the case of CWF19L2 (UniProt Q2TBE0), the log2 fold change is -0.169 (inactive).

In the case of EDRF1 (UniProt Q3B7T1), the log2 fold change is 0.245 (inactive).

As for ELOVL7 (UniProt A1L3X0), the log2 fold change is 0.077 (inactive).

Consider DNAL1 (UniProt Q4LDG9), for which the log2 fold change was 0.086 (inactive).

DBNL (UniProt Q9UJU6): the log2 fold change is -0.04 (inactive).

Regarding EIF4G1 (UniProt Q04637), the log2 fold change is -0.032 (inactive).

Take DDX27 (UniProt Q96GQ7): the log2 fold change was -0.197 (inactive).

On to FAM117B (UniProt Q6P1L5), for which the log2 fold change was 0.283 (inactive).

With ELF1 (UniProt P32519), the log2 fold change is 0.008 (inactive).

Take DYRK1A isoform 2 (UniProt Q13627): the log2 fold change was 0.059 (inactive).

Turning to DHRS13 (UniProt Q6UX07), the log2 fold change is 0.084 (inactive).

Take DNM2 isoform 4 (UniProt P50570): the log2 fold change was 0.065 (inactive).

For DYNC1I2 isoform 2 (UniProt Q13409), the log2 fold change was -0.059 (inactive).

Regarding EIF2AK3 (UniProt Q9NZJ5), the log2 fold change is -0.027 (inactive).

With EHBP1 (UniProt Q8NDI1), the log2 fold change was -0.163 (inactive).

On to ELAC1 (UniProt Q9H777), for which the log2 fold change is 0.123 (inactive).

Compound in the next test: CC1=C2C(=CC=C1)N=C(N(C2=O)C3=CC=CC=C3C)CN4C=NC5=C(N=CN=C54)N
Described as above. Summed up:
as §1
For the target F2RL3 (UniProt Q96RI0), the log2 fold change was 0.06 (inactive).

For the target DNAJC19 (UniProt Q96DA6), the log2 fold change is 0.05 (inactive).

Regarding FADS1 (UniProt F5GYH4), the log2 fold change was -0.02 (inactive).

DOP1A (UniProt Q5JWR5): the log2 fold change is 0.049 (inactive).

CTSS (UniProt P25774): the log2 fold change was -0.033 (inactive).

Turning to FAM135A (UniProt Q9P2D6), the log2 fold change was 0.106 (inactive).

As for DCP2 (UniProt Q8IU60), the log2 fold change was -0.044 (inactive).

With DLK1 (UniProt P80370), the log2 fold change was 0.198 (inactive).

With CYP24A1 (UniProt Q07973), the log2 fold change is -0.175 (inactive).

For DERPC (UniProt P0CG12), the log2 fold change was -0.015 (inactive).

In the case of CTNNBL1 (UniProt Q8WYA6), the log2 fold change was 0.17 (inactive).

As to DDX11 (UniProt Q96FC9), the log2 fold change is 0.335 (inactive).

For EEF2K (UniProt O00418), the log2 fold change was 0.145 (inactive).

Regarding FAM207A (UniProt Q9NSI2), the log2 fold change was 0.001 (inactive).

In the case of EIF3J isoform 2 (UniProt O75822), the log2 fold change was 0.25 (inactive).

Take ENTR1 (UniProt Q96C92): the log2 fold change was 0.191 (inactive).

For ELMO1 (UniProt Q92556), the log2 fold change was 0.026 (inactive).

With DENND1A isoform 6 (UniProt Q8TEH3), the log2 fold change was 0.146 (inactive).

DNAL1 (UniProt Q4LDG9): the log2 fold change is -0.264 (inactive).

As for EIF4G1 (UniProt Q04637), the log2 fold change is 0.011 (inactive).

DDX27 (UniProt Q96GQ7): the log2 fold change was -0.157 (inactive).

For the target FAM117B (UniProt Q6P1L5), the log2 fold change was 0.116 (inactive).

Take DYRK1A isoform 2 (UniProt Q13627): the log2 fold change was 0.085 (inactive).

For the target DHRS13 (UniProt Q6UX07), the log2 fold change was 0.099 (inactive).

Take ELAC1 (UniProt Q9H777): the log2 fold change is 0.146 (inactive).

Compound in another test: Cc1sc2c(c1C)C(c1ccc(Cl)cc1)=N[C@@H](CC(=O)OC(C)(C)C)c1nnc(C)n1-2
The test is described as above. Summed up:
as §1
On to F2RL3 (UniProt Q96RI0), for which the log2 fold change was -0.197 (inactive).

As to EID1 (UniProt Q9Y6B2), the log2 fold change is -0.135 (inactive).

For DNAJC19 (UniProt Q96DA6), the log2 fold change is 0 (inactive).

In the case of FADS1 (UniProt F5GYH4), the log2 fold change was -0.036 (inactive).

CTSS (UniProt P25774): the log2 fold change is -0.192 (inactive).

Turning to DCP2 (UniProt Q8IU60), the log2 fold change is 0.077 (inactive).

Take CYP24A1 (UniProt Q07973): the log2 fold change is 0.266 (inactive).

For the target CYB561A3 isoform 2 (UniProt Q8NBI2), the log2 fold change is -0.075 (inactive).

For the target DDX11 (UniProt Q96FC9), the log2 fold change was 0.059 (inactive).

As for CWF19L2 (UniProt Q2TBE0), the log2 fold change was 0.028 (inactive).

For the target FAM207A (UniProt Q9NSI2), the log2 fold change is 0.021 (inactive).

For EIF3J isoform 2 (UniProt O75822), the log2 fold change was 0.049 (inactive).

As to ELOVL7 (UniProt A1L3X0), the log2 fold change was -0.066 (inactive).

With EEF1D isoform 3 (UniProt P29692), the log2 fold change was -0.694 (inactive).

Turning to DENND1A isoform 6 (UniProt Q8TEH3), the log2 fold change is 0.284 (inactive).

ERF (UniProt P50548): the log2 fold change was -0.515 (inactive).

Regarding ENTPD7 (UniProt Q9NQZ7), the log2 fold change was 0.173 (inactive).

In the case of EIF4G1 (UniProt Q04637), the log2 fold change is 0.098 (inactive).

With DDX27 (UniProt Q96GQ7), the log2 fold change was 0.12 (inactive).

FAM117B (UniProt Q6P1L5): the log2 fold change was -0.097 (inactive).

For ELF1 (UniProt P32519), the log2 fold change was 0.017 (inactive).

For DYRK1A isoform 2 (UniProt Q13627), the log2 fold change is 0.026 (inactive).

Turning to DHRS13 (UniProt Q6UX07), the log2 fold change is 0.218 (inactive).

On to DYNC1I2 isoform 2 (UniProt Q13409), for which the log2 fold change is -0.068 (inactive).

Regarding EIF2AK3 (UniProt Q9NZJ5), the log2 fold change is -0.196 (inactive).

In the case of EHBP1 (UniProt Q8NDI1), the log2 fold change is 0.041 (inactive).
